# Source: publication PMC7819943, “Rice protein-binding microarrays: a tool to detect cis-acting elements near promoter regions in rice”
# Over roughly 68,000 sequences, “fluorescence intensity (a.u.)” has its median near 9,100; the highest 2% begin near 16,000. Shown is part of a subset that was picked to be rich in the highest values.
# Target: OsWRKY34 (Oryza sativa, UniProt Q0JBA9 1-250)
# Test: protein-binding microarray (RPBM); PBS, 2% BSA, 51.3 ng/ul salmon testes DNA, 50 uM zinc acetate, 200 nM TF, 25 C, 1 h; high values mean tight binding
# Settings: protein: recombinant; tags: N-terminal polyhistidine and DsRed monomer fusion (pET32a); label: CyDye5-dUTP incorporated in the synthesized complementary strand; 3' TTTTT single-stranded linker to array surface; dsDNA, one strand shown
# In short: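 Binding signal here means per-feature fluorescence intensity in arbitrary units. The values were read on an Axon 4000B scanner after a custom Agilent array, double-stranded by primer extension with Cy5-dUTP, was incubated with 200 nM protein at 25 °C for 1 h in PBS with 2% BSA, salmon testes DNA and 50 µM zinc acetate, then washed. The proteins were transcription factors with an N-terminal polyhistidine tag and DsRed, expressed in E. coli BL21-CodonPlus and purified on Ni–NTA.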
# Sequence of OsWRKY34 (Q0JBA9 entry or part of it): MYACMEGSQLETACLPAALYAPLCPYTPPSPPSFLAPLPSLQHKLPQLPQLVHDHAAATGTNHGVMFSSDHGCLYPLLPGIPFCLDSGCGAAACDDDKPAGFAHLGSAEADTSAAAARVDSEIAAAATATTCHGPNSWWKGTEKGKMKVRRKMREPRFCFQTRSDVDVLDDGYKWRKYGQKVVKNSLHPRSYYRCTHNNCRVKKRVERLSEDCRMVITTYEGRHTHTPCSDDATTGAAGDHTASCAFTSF
row,Sequence,binding signal
1,ATTCTTCATTCTTTTTGTGTGTGTTTCAGTGTGTTTGTTTCGGAGTCACCTAGTGCAG,15800 fluorescence intensity (a.u.)
2,CACCATTGACTTTTTAGCATATGTTTGACCGTTCGTCTTACGGAGTCACCTAGTGCAG,18200 fluorescence intensity (a.u.)
3,TTCTAAATTTGAAACGGTTTTATGACTTCTTTTCAGCGTTCGGAGTCACCTAGTGCAG,8520 fluorescence intensity (a.u.)
4,GTTAACTTTTGGTAGTTGCAGGGGTTCTATAGGTGGGCAGCGGAGTCACCTAGTGCAG,8640 fluorescence intensity (a.u.)
5,TCCTCTTGCAAAAAAAACACACACACACACGCACACAACTCGGAGTCACCTAGTGCAG,10200 fluorescence intensity (a.u.)
6,AACCTCCAACCTTTTAATTTCTCACGCGACCATGCACGACCGGAGTCACCTAGTGCAG,8820 fluorescence intensity (a.u.)
7,ATACTCCCTTCGTTTCGAAATGTTTGACGCCGTTGACTTTCGGAGTCACCTAGTGCAG,14300 fluorescence intensity (a.u.)
8,TTCTTTTGTTGTCCAATTCATTTCCATTTCTTGCCGTTTTCGGAGTCACCTAGTGCAG,8320 fluorescence intensity (a.u.)
9,CTCGTTATATCTATTATAAATTTTTTAATATACATGTTATCGGAGTCACCTAGTGCAG,9040 fluorescence intensity (a.u.)
10,AATTCGGGGTTTGGGGCCGCGGAGGGGTGCTTACGTGAGTCGGAGTCACCTAGTGCAG,15100 fluorescence intensity (a.u.)
11,TATTTTAATGTATGACGCCGTTGACTTTTTAATCAATGTTCGGAGTCACCTAGTGCAG,29100 fluorescence intensity (a.u.)
12,CTGTTCCATTTCTCCTTGTTGCATCAGTAACTCCAAACCACGGAGTCACCTAGTGCAG,12200 fluorescence intensity (a.u.)
13,TTCCACACAATGTGCTAAAAGTTTGACTTTTACACGTCCACGGAGTCACCTAGTGCAG,14500 fluorescence intensity (a.u.)
14,ATTTTGAGTTTTTACTTGTAACGTTTGACCACTTGTCTTACGGAGTCACCTAGTGCAG,8620 fluorescence intensity (a.u.)
15,TAACTTAACGTGATTTTCCTGTATGGACCTTAATTATGTTCGGAGTCACCTAGTGCAG,8580 fluorescence intensity (a.u.)
16,CTCATAATAGATTTACTTTTAATGCCGTTGTTTTGTTTTACGGAGTCACCTAGTGCAG,9090 fluorescence intensity (a.u.)
17,GTCATTGGTGGTTTATATTGTTTGGCTTTTTTCCGGATTACGGAGTCACCTAGTGCAG,18500 fluorescence intensity (a.u.)
18,TTCTTTTTTTGGCTTCCTTTTTTTTGTGTGTATATATGTACGGAGTCACCTAGTGCAG,13700 fluorescence intensity (a.u.)
19,AAGACGAACGGTCAAATATGTGCTAAAAAGTCAACGGTGTCGGAGTCACCTAGTGCAG,9990 fluorescence intensity (a.u.)
20,GTTGAGGGACCCGCTGGATCTGGTTTTTGATTGAAGGATACGGAGTCACCTAGTGCAG,8800 fluorescence intensity (a.u.)
21,TCGCTGCTCTGCCCTTTTCCCTTTTTTTTTCTTTCTTCATCGGAGTCACCTAGTGCAG,10200 fluorescence intensity (a.u.)
22,CTAACCTGGACCGTCCATCCGCGCGAAGTTTTCTCCACCGCGGAGTCACCTAGTGCAG,9060 fluorescence intensity (a.u.)

row,Sequence,binding signal
1,CACCAACGCGTCCCCACCGTGTCGCCTCCTGATTGGTTGTCGGAGTCACCTAGTGCAG,12100 fluorescence intensity (a.u.)
2,TGTCACATTCGTCTCCGGTCCGTACGTTGCTGTATTTTAGCGGAGTCACCTAGTGCAG,17100 fluorescence intensity (a.u.)
3,TTGTTGATTTTTTTTCAGAATTTTTATCACTATTTGTCTTCGGAGTCACCTAGTGCAG,8570 fluorescence intensity (a.u.)
4,AACCACCACAAGCCGTTAACCCCGTTGTTTACCTCCTCCTCGGAGTCACCTAGTGCAG,8190 fluorescence intensity (a.u.)
5,CTTTTCTCCTTCGGCTATAGTGTCACTGTCCTCGCCTTCTCGGAGTCACCTAGTGCAG,15700 fluorescence intensity (a.u.)
6,GTGTTCATTGCTAGTTGCATTGTGGTTTTCTAGTTAATTACGGAGTCACCTAGTGCAG,9000 fluorescence intensity (a.u.)
7,CATATGTTGTTTTCTATTTCCCACTAATTTTCGTCATTTTCGGAGTCACCTAGTGCAG,10400 fluorescence intensity (a.u.)
8,CTTCCAGGCAGTTGTTCTGTATCCTCTTCTTGTTGCAACACGGAGTCACCTAGTGCAG,8920 fluorescence intensity (a.u.)
9,GTACGACAGTAGTTGTTTTTCTCGCTTTTGATTTTGAGTCCGGAGTCACCTAGTGCAG,8560 fluorescence intensity (a.u.)
10,TTGCTCTTGTTAATGTTTGGCTTTCTTCTTCTTCTGCTGCCGGAGTCACCTAGTGCAG,8600 fluorescence intensity (a.u.)
11,TCGGTTTGTTTTTTTCCGGTTTATCTTCTTTCGGTTTTTTCGGAGTCACCTAGTGCAG,18500 fluorescence intensity (a.u.)
12,AATCTAACATGGATTTGCGCACACACTTGTCGTAACGTACCGGAGTCACCTAGTGCAG,9480 fluorescence intensity (a.u.)
13,AAGTTACTTTTATTTTTTTCTAGTCAAACTACTTAGACTTCGGAGTCACCTAGTGCAG,8740 fluorescence intensity (a.u.)
14,TCCCTTTTGAGTACCACTGCTGATATCTGGATGCCCGTCACGGAGTCACCTAGTGCAG,8080 fluorescence intensity (a.u.)
15,CTAAAATTTCCTTATGTTTTCTTCTTCTTCTAGTTATGTGCGGAGTCACCTAGTGCAG,8800 fluorescence intensity (a.u.)
16,AACCACTCGCTTCCAAACAATCCAAACCTTCCATGCCATTCGGAGTCACCTAGTGCAG,64700 fluorescence intensity (a.u.)
17,TTTGACACCGTTGATTTTTTAATATGTGTTTGACCATTCGCGGAGTCACCTAGTGCAG,9260 fluorescence intensity (a.u.)
18,ATCGGCGCCGTCGACCGCGACCACCCTGCCGCCGAGCGCCCGGAGTCACCTAGTGCAG,10300 fluorescence intensity (a.u.)
19,GGTTAGGTTTTTTTATAGAGGGAGTAGTATGCAATTATTTCGGAGTCACCTAGTGCAG,9450 fluorescence intensity (a.u.)
20,GCCGGCCTGGGAGGCCGAAGGTTGGGGATGACAGGTGGGGCGGAGTCACCTAGTGCAG,8920 fluorescence intensity (a.u.)
21,GAATGTTGATGCTGTTGATGCATGCACCTGCCGAAGGCCGCGGAGTCACCTAGTGCAG,9170 fluorescence intensity (a.u.)
22,TTGCTTCCTTTGTCCTTACTGACATTATTACCTCAGAGACCGGAGTCACCTAGTGCAG,8870 fluorescence intensity (a.u.)
